Reference: ChEMBL document CHEMBL3988442, “University of Dundee, Small-Polar-MMV Screening Library” (2021)
The campaign covered roughly 48,000 compounds. About 13,000 (27%) showed an effect of 50% or more. This is one part of the list.

Tested on: Wolbachia pipientis
Assay: Anti-Wolbachia Cell-Based Screen
Format: functional
Design: scale not given: in the data most compounds retested in dose-response had high values
Details: 5 µM

| Compound | Percent Effect [%] |
| --- | --- |
| CC(c1nc(C2CC2)no1)N(C)Cc1ccc2c(c1)OCCO2 (stereo not given) | 0.3167 |
| CC(C)c1nnc(NC(=O)N(C)Cc2ccncc2)s1 | 78.38 |
| O=C(O)C(F)(F)F.O=S(=O)(c1cccc(F)c1)N1CC[C@H]2[C@H]1CCN2c1ncccn1 | -6.82 |
| CC1CN(c2ccc(CNC(=O)NCCO)cn2)CCO1 (stereo not given) | -1.494 |
| CCNc1ncc(CN2C[C@H](C3CC3)[C@@H](N)C2)cn1 | -8.073 |
| Cc1n[nH]c(C)c1CCNC(=O)Nc1ccc2c(c1)COC2 | -11.47 |
| COc1cc2c(cc1OC)C(=O)C(Sc1nncn1C)C2 (stereo not given) | 119.4 |
| CS(=O)(=O)N1CC2(CCN(C3COC3)C2)Cc2ccccc21 (stereo not given) | 109.7 |
| CC(C)CNC(=O)c1ccc2c(=O)n(-c3ccccc3)cnc2c1 | 11.47 |
| Cc1cc2c(=O)n3c(nc2s1)CCN(Cc1ccncc1)CC3 | -12.53 |
| COc1cccc(N2CC3(CCN(Cc4nccn4C)C3)CC2=O)c1.O=C(O)C(F)(F)F (stereo not given) | 13.06 |
| Cc1cc(N(C)Cc2cc(C(C)(C)C)n[nH]2)nc(-c2cccnc2)n1 | -3.665 |
| Cc1ccc(Oc2ncccc2C(=O)N(C)CCCN(C)C)c(C)c1 | 137.8 |
| Cc1ccc(-c2ncc(CN3CCN(S(N)(=O)=O)CC3)s2)o1 | 2.671 |
| Cc1ccc(NC(=O)C(C)N2CCCN(c3nccs3)CC2)c(C)c1 (stereo not given) | -5.233 |
| O=C(Nc1ccccc1CCO)c1cccc(CN2CC[C@H](O)C2)c1 | -8.564 |
| Cc1ccc(CN(C)Cc2nc3ccc(F)cc3[nH]2)cn1 | 92.16 |
| COc1ccc(-c2nc(C(=O)NCC3CCOC3)cs2)cc1OC (stereo not given) | 119.6 |
| CC(C)NC(=O)Nc1ccc(CS(C)(=O)=O)cc1 | 125.1 |
| COc1cccc2cc(CNC(=O)N3CCCC(O)C3)oc12 (stereo not given) | -11.96 |

| Compound | Percent Effect [%] |
| --- | --- |
| CN(C)c1ncnc2c1CCN(CC1CCOCC1)CC2.O=C(O)C(F)(F)F | -9.241 |
| CCCN(C(=O)CN1CCN(CCO)CC1)C1=CCCCC1 | 10.87 |
| O=C(O)C(F)(F)F.O=C(c1cocn1)N1C[C@@H]2CN(Cc3ccco3)CCO[C@@H]2C1 | -2.402 |
| COc1ccc(CNC(=O)NC(C)Cn2cccn2)cc1O (stereo not given) | 8.397 |
| Cc1ccc(N2CCC(NC(C)c3ccc(C)o3)CC2)nc1 (stereo not given) | 5.031 |
| CCNC(=O)CN(CC)C(=O)c1csc(Cc2ccccc2F)n1 | 97.94 |
| Cn1cnc2c1CCN(Cc1nc(-c3ccsc3)no1)C2 | -4.856 |
| Cc1cc(C)n(CC2CCCCN2CC(=O)Nc2nncs2)n1 (stereo not given) | -4.796 |
| CN(C)c1cc(C(=O)NCC2(c3ccc(F)cc3)CC2)ccn1 | -8.141 |
| O=C1CC[C@H]2CN(c3ncc(F)cn3)CC[C@H]2N1CCc1ccccn1 | -8.563 |
| CCN(CC)C(=O)CNC(=O)c1cnc(-c2ccccc2)nc1 | 0.8892 |
| Cc1ccc(CN2C[C@@H](C(=O)O)[C@H](c3ccccn3)C2)o1 | 12.21 |
| Cc1cccc(CN2C(=O)CC[C@@H]3[C@H]2CCN3Cc2cccnc2)n1.O=C(O)C(F)(F)F.O=C(O)C(F)(F)F.O=C(O)C(F)(F)F | -1.034 |
| Cc1nnc([C@]23COC[C@H]2CN(S(=O)(=O)c2cccnc2)C3)o1.O=C(O)C(F)(F)F | 103.4 |
| CC(C)NC(=O)c1nnn(-c2cccc(C(F)(F)F)c2)c1N | 5.987 |
| O=C(c1ccnnc1)N1CC[C@H]2[C@H]1CCN2S(=O)(=O)C1CC1 | -8.086 |
| OCC1COCCN(Cc2cc(C3CCCCC3)no2)C1 (stereo not given) | -1.346 |
| CC(=O)N1CCn2c(COCc3csc(C)n3)cnc2C1C (stereo not given) | 17.55 |
| Cc1cccc(-n2cc(CNc3ncnc4c3CCNCC4)cn2)c1 | 94.66 |
| Cc1ccc(N2CC3(COCCN(Cc4ccncc4)C3)OCC2=O)s1.O=C(O)C(F)(F)F.O=C(O)C(F)(F)F (stereo not given) | 7.716 |

| Compound | Percent Effect [%] |
| --- | --- |
| c1cc(-c2cnccn2)cc(-c2ccn(CCN3CCCCC3)n2)c1 | 11.58 |
| COc1cccc([S+]([O-])CC(=O)NCc2cc(F)cc(F)c2)c1 (stereo not given) | -14.98 |
| O=C(NCC(=O)N1CCCC(c2ccccc2)CC1)c1ccoc1 (stereo not given) | 114.1 |
| CNC(=O)CNC(=O)Nc1ccc(F)c(Br)c1 | 3.521 |
| O=C(O)C(F)(F)F.O=C(c1ccoc1)N1CCO[C@]2(CCC[C@H]2COCc2cccnc2)C1 | 1.703 |
| Cn1nc(CNC(=O)C2CCN(S(C)(=O)=O)CC2)cc1C1CC1 | 134.6 |
| CC(C)(C)c1nc(CN(Cc2cccs2)C2CCS(=O)(=O)C2)cs1 (stereo not given) | 26.63 |
| c1cc(-c2n[nH]cc2-c2ccnc(N3CCCCCC3)n2)ccn1 | 91.97 |
| Cc1nc(CN2C(=O)CC[C@@H]3[C@H]2CCN3C2CCOCC2)cs1.O=C(O)C(F)(F)F | 88.53 |
| c1cncc(-c2ccc3c(c2)CCC32CCNCC2)c1 | -33.05 |
| COc1ccc(C2CCCCCN2Cc2nnc(C)o2)cc1 (stereo not given) | -42.58 |
| CC(NC(=O)CCCc1nc(C(C)(C)C)no1)c1nnc2n1CCC2 (stereo not given) | 7.07 |
| CCC[C@H]1CN(CCS(C)(=O)=O)C[C@@H]1NC(=O)c1cc[nH]n1 | -12.34 |
| COc1ccc(F)cc1C[S+]([O-])CC(=O)NCC(C)C (stereo not given) | -12.33 |
| CCc1c(C(=O)Nc2ccc(F)c(C(=O)NC)c2)cnn1CC(C)C | 115.2 |
| O=C(O)C(F)(F)F.O=C(c1cnccn1)N1CCO[C@H]2[C@H](OCc3cccnc3)CC[C@@H]21 | -4.658 |
| O=C(c1ccc(-n2ccnc2)cc1)N1CCCC(n2ccnc2)C1 (stereo not given) | 120.2 |
| Cn1cc(CNCCc2nccs2)c(-c2cccnc2)n1 | 5.46 |
| Cc1c(C2CCCN(C(=O)c3cccnc3)C2)n2c(nc1=O)CCC2 (stereo not given) | 104.3 |
| COc1ccccc1-c1cc(NC(=O)COCC2CC2)[nH]n1 | 4.73 |
